Screens deposited in PubChem BioAssay by Broad Institute.
PAX8 reporter = inhibitors of PAX8-driven TPO luciferase reporter, primary screen, RMG-I cells, single concentration | 1.2% of 360,000 active | AID 652154, 2013 | inhibition, % at 12.6 µM | SteadyGlo, 24 h;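 active means mean replicate inhibition at least 60% with every replicate also reaching 60%; inconclusive means only one of the two criteria is met; inactive means mean below 60% and not all replicates reaching 60%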;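 further: luciferase light reporting Pax8 driven TPO promoter activity; plate controls were median of neutral control wells for no effect and mitoxantrone controls for full effect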
PGC1a acetyl inh = inhibitors of PGC1a acetylation signal, primary screen, cell-based, U2OS, AlphaScreen, inhibitor mode. AlphaScreen anti-acetyl-lysine; with virally co-expressed GCN5 acetyltransferase. inhibition, % at 15.6 µM. 0.17% of 350,000 active;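 active means every replicate shows inhibition of at least 40%; inconclusive means mean inhibition at least 40% but some replicate below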;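 further: 0% = neutral control wells and 100% = positive control wells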
EWS-Fli block = EWS/Fli-driven NR0B1 reporter inhibitors, primary screen, A673 cells, NR0B1 luciferase, luminescence, MLPCN library; 0.67% of 350,000 active; inhibition, % at 12.6 µM; viability-normalised;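 active means mean inhibition of at least 50% after viability correction, with every replicate also passing that limit; inconclusive means mean reaches 50% but only one of two replicates passes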;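 further: firefly luciferase signal divided by Alamar Blue viability fluorescence both relative to DMSO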
INS-1E GSIS act = GLuc luminescence reporter in INS-1E cells, primary screen for activators of glucose-dependent secretion of insulin. INS-1E GLuc reporter insulin secretion, 2-3 h. activation, % at 16.6 µM. 0.61% of 370,000 active;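 active means lowest replicate activation of at least 40%, so every replicate reaches that level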;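 further: 0% = median of neutral control wells and 100% = median of IBMX positive control wells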
HIV Env fusion = inhibitors of HIV-1 Env-driven cell-cell fusion, primary screen, HeLa-JRFL effector, CEM21 target cells, luciferase; inhibition, % at 12.3 µM; 1.1% of 360,000 active;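 active means mean replicate inhibition score of at least 50 and every replicate individually at or above 50; inconclusive means only one of the two criteria met; inactive means mean below 50 and not all replicates reaching 50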;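 further: 0% = plate neutral controls and 100% = maraviroc near 300 nM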
CFTR F508del cor = F508del CFTR correction, initial screen, CFBE line, single point; CFBE cells, YFP halide quenching; stimulated with forskolin plus potentiator P3; % fluorescence drop versus neutral controls; activity (quench increase), % at 7.58 µM; 0.36% of 350,000 active; AID 720511, 2013;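 active means mean added fluorescence quench of at least 8% versus neutral control, with both replicates also reaching 8%; inconclusive means only one of the mean or replicate conditions met; inactive means mean below 8% and not both replicates reaching 8%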;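 further: cells transiently co-express mutant CFTR-F508del with the halide-sensitive YFP; corrector assay measuring rescue of mutant channel to the surface after 24 h compound exposure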
DNA binding = DNA binders by acridine orange displacement, dose response, counter-screen for EWS/Fli inhibitor project, biochemical, fluorescence polarization, cherry-pick; shares compounds with EWS-Fli block; salmon sperm DNA acridine orange fluorescence polarization; AC35, µM (series often up to 68 µM), inactives show at the highest dose activity change, negative = DNA binding; 2% of 640 active; AID 720586, 2013;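 active means fitted curve reaches a 35% signal fall AC35 below twice the sample's top valid tested dose, actives reach about 48 µM in these data; inactive means the rest, including activity in the rising direction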;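 further: lower polarization ratio signals compound binding to DNA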
* marks the source's active call; other numbers are inactive results; i = inactive; ? = inconclusive; / = not tested or not shown; ! = a repeat was not active; [ ] = another dose, or the depositor's remark. In the library only some 2.7% were active in any assay of this set; here they are far more common.

SMILES	PAX8 reporter	PGC1a acetyl inh	EWS-Fli block	INS-1E GSIS act	HIV Env fusion	CFTR F508del cor	DNA binding
CC(C)NC(=O)N1[C@@H](CO)[C@@H]2c3ccccc3N(C(=O)Nc3cccc(Cl)c3)C[C@@H]21	-3	4	1	-12	/	-1	/
CC(=O)Nc1cccc(-c2ccnc3c2CC(C)(C(=O)NCc2ccc(N(C)C)cc2)O3)c1 (stereo unspecified)	35	-10	54*	15	-10	0	-15%
Cc1noc(C)c1S(=O)(=O)Nc1ccc2c(c1)CC(=O)N([C@@H](C)CO)C[C@@H](C)[C@@H](CN(C)CC1CCCCC1)O2	-16	0	6	-1	11[16.7 µM]	1	/
C[C@H]1CN([C@@H](C)CO)C(=O)c2cc(NC(=O)CCC(F)(F)F)ccc2O[C@@H]1CN(C)Cc1ccccc1	2	10	3	14	-6[16.7 µM]	-1	/
C[C@@H]1CN([C@H](C)CO)C(=O)Cc2cc(NS(=O)(=O)c3ccc(F)cc3)ccc2O[C@H]1CN(C)S(=O)(=O)c1ccc(F)cc1	23	-9	0	8	-5[16.7 µM]	0	/
C[C@H]1CN([C@@H](C)CO)C(=O)c2cc(-c3cccnc3)cnc2O[C@H]1CN(C)Cc1ccccc1	/	0	-6	8	14[16.7 µM]	2	/
C[C@H]1CN([C@@H](C)CO)S(=O)(=O)c2ccc(C#Cc3ccncc3)cc2O[C@@H]1CN(C)S(=O)(=O)c1ccccc1	/	-16	53*	-43	-11[16.7 µM]	-3	-5%
CCN1[C@@H]2c3ccc(-c4cccc(F)c4)c(=O)n3C[C@H]1[C@H](CO)[C@H]2C(=O)NCC1CC1	/	/	3	13	/	-2	/
CCOc1ccc(CCNC(=O)COc2cc(=O)n(C)c3ccccc23)cc1OCC	16	/	9	52*	11	-1	/
COc1cccc(-c2cccc(-c3nc(C(=O)NCC(F)(F)F)cc4c3[C@H](CCO)N([S@@](=O)C(C)(C)C)C4)c2)c1	45	-14	54*	-20	-121[16.7 µM]	11*	-9%
C[C@@H]1CN([C@H](C)CO)C(=O)c2cc(NC(=O)Cc3cn(C)c4ccccc34)ccc2O[C@@H]1CN(C)Cc1ccc(-c2ccccc2)cc1	/	-10	-5	-43	-1[16.7 µM]	4	/
O=S(=O)(c1ccc(F)cc1)N1C[C@H]2[C@@H](c3ccccc31)[C@H](CO)N2Cc1ccccc1Cl	109*	-24	60*	-2	/	0	-5%
COc1cccc(O)c1CN1CCC(C(=O)Nc2ccc(-c3cccc(C)c3)cc2)CC1	32	4	58*	-25	6	-10	5%
COc1ccc2c3c([nH]c2c1)[C@H](CO)N(C(=O)c1cccnc1)CC31CN(Cc2ccccc2)C1	/	8	-4	5	/	3	/
CCOc1ccc(C(c2c(NC(=O)c3ccccc3)sc(C)c2C)N2CCN(CCO)CC2)cc1 (stereo unspecified)	4	/	80*	-15	-38	/	-14%
COc1ccc([C@@H]2[C@@H]3C(=O)N(C(C)(C)C)C(=O)[C@@H]3[C@]3(Cc4ccccc4)C(=O)N(c4ccc(OC)cc4)C(=O)N23)cc1	-4	-7	-10	20	-11	3	/
C=CCSc1nc2ccccc2n1C(=O)/C=C/c1ccc(OC)c(OC)c1	/	-8	?	4	/	-9	/
CN(C)c1ccc(/C=N/Nc2nc3ccccc3o2)cc1	-19	-4	68*	8	-91	/	-7%
CN1CCCCN2[C@H](C1)[C@@H](c1ccc(-c3ccc(F)cc3)cc1)[C@@H]2CO	8	2	3	2	/	-1	/
C/C=C/c1ccc2c(c1)O[C@H](CN(C)C(=O)Nc1cccc(F)c1)[C@H](C)CN([C@@H](C)CO)S2(=O)=O	8	-11	8	-11	/	4	/
OC[C@H]1O[C@@H](n2cnc3c(NCc4ccco4)ncnc32)[C@H](O)[C@@H]1O	100*	-72	80*	/	-6	-3	-10%
COc1ccc(NS(=O)(=O)c2cc(NC(=O)CNC(=O)c3cccc(OC)c3)ccc2C)cc1	8	17	63*	-13	-4	/	2%
Cc1noc(C)c1S(=O)(=O)N(C)C[C@H]1OCCCC[C@@H](C)Oc2ccc(NC(=O)c3ccccc3)cc2C(=O)N([C@@H](C)CO)C[C@@H]1C	-5	-7	0	-16	-55[16.7 µM]	0	/
CCCN1C[C@H](C)[C@@H](OC)CN(C)C(=O)c2cc(NC(=O)c3cnccn3)ccc2OC[C@@H]1C	/	15	-6	8	10[16.7 µM]	0	/
CCOc1ccc(-c2cc(CCCC(=O)N3CCN(c4ccc(OC)cc4)CC3)no2)cc1	-9	/	60*	-13	21	1	-8%
SMILES	PAX8 reporter	PGC1a acetyl inh	EWS-Fli block	INS-1E GSIS act	HIV Env fusion	CFTR F508del cor	DNA binding
Cc1noc(C)c1NC(=O)Nc1cccc2c1O[C@H](CN(C)Cc1ccc(C(F)(F)F)cc1)[C@@H](C)CN([C@@H](C)CO)C2=O	9	-10	3	-13	-21[16.7 µM]	-6	/
COc1ccccc1C(=O)NCCC(=O)NCCOc1ccccc1	-17	-5	/	13	1	-1	/
COC(=O)Cc1ccc(NC(=O)c2ccccc2Cl)cc1	-41	/	66*	12	-7	/	-11%
COc1cc2c(cc1NC(=O)CN(C)Cc1ccc(OC)c(OC)c1)oc1ccccc12	25	/	53*	-13	4	7	-6%
COc1cccc(CN2CCC2(C)C(=O)Nc2cccc3cccnc23)c1F (stereo unspecified)	38	-4	59*	-21	-14	-1	-8%
Cc1cccc(CN2C(=O)/C(=C\c3ccc(C(=O)NCCCN4CCN(C)CC4)cc3)Oc3ccccc32)c1	?	/	65*	32	24	1	-13%
COc1ccc2c3c([nH]c2c1)[C@@H](CO)N(C(=O)c1cccnc1)CC31CCN(Cc2cccnc2)CC1	/	-1	-1	-11	/	-2	/
C[C@@H]1CN([C@H](C)CO)C(=O)c2cccc(NC(=O)CCCCCC(=O)Nc3ccccc3N)c2O[C@H]1CN(C)Cc1ccc(-c2ccccc2)cc1	/	4	9	5	-47[16.7 µM]	-1	/
Cc1noc(C)c1NC(=O)N(C)C[C@H]1Oc2ccc(NC(=O)Cc3cn(C)c4ccccc34)cc2C(=O)N([C@H](C)CO)C[C@@H]1C	/	-10	-3	20	/	0	/
CCCNC(=O)[C@@H]1[C@@H](CO)[C@@H]2Cn3c(ccc(-c4ccccc4)c3=O)[C@H]1N2C(=O)CC	/	6	55*	0	/	0	2%
CO[C@H]1CN(C)C(=O)c2ccc(NC(=O)C3CC3)cc2OC[C@H](C)N(C(=O)c2cnccn2)C[C@@H]1C	/	2	3	-5	-11[16.7 µM]	2	/
O=C(C1CC1)N1C[C@@H]2N[C@H](C1)C2c1ccc(/C=C/c2ccccc2)cc1 (stereo partly specified)	-90	-17	53*!	1	/	1	5%
COc1ccc(NC(=O)Nc2ccc3c(c2)C(=O)N([C@@H](C)CO)C[C@H](C)[C@H](CN(C)S(=O)(=O)c2cn(C)cn2)O3)cc1	/	-12	-3	1	8[16.7 µM]	3	/
